Source: PubChem BioAssay
CD40 NFkB inh – CD40 pathway inhibition in BL2 cells; inhibition, % at 10 µM; BL2 NF-kB luciferase reporter, CD40L-induced, 4 h; actives 0.94% (n = 83,000);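 active = mean inhibition of at least 50% with a set share of replicates also reaching that level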;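 note: 0% = neutral control wells and 100% = IKK inhibitor VII at 50 µM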
The depositor's hits bear a star; [ ] = another dose, or the depositor's remark. Shown is part of a subset that was picked to be rich in hits.

SMILES	CD40 NFkB inh
CN1c2ccc(-c3cccc(F)c3)cc2[C@@H]2[C@@H](CCN2C(=O)C2CC2)[C@H]1CO	-97.1
COc1ccc(-c2ccc3n(c2=O)C[C@H]2[C@H](CO)[C@@H](C(=O)N(C)C)[C@@H]3N2C(=O)c2cnccn2)cc1	5.0[25 µM]
Cc1ccc(NC(=O)Nc2ccc3c(c2)C(=O)N(C)[C@H]2CC[C@H](CC(=O)NCC(F)(F)F)O[C@@H]2CO3)cc1	2.7[25 µM]
N#C[C@H]1[C@@H](c2ccc(C#CC3CCCC3)cc2)[C@@H](CO)N1C(=O)c1cccc(F)c1	-3.1
COc1ccc(CN(CCC(c2ccccc2)C2CCOC(C)(C)C2)C(C)=O)cc1 (stereo not drawn)	-4.8
CCCNC(=O)N1C[C@H](O)COC[C@@H]2O[C@@H](CC(=O)OC)CC[C@H]21	-2.3[25 µM]
C/C=C/c1ccc([C@H]2[C@@H](CNS(C)(=O)=O)N(CC3CCCC3)[C@H]2CO)cc1	4.5
Cc1ccc(-c2ccccc2[C@@H]2[C@H](C#N)N(C(=O)Cc3cccnc3)[C@H]2CO)cc1	-14.6[25 µM]
O=C(O)CCSc1nc2ccccc2s1	14.0
C[C@H]1CN([C@@H](C)CO)C(=O)c2cccc(NS(C)(=O)=O)c2O[C@@H]1CN(C)Cc1ccc(-c2ccccc2)cc1	-5.6[25 µM]
COc1ccc(CN(CCC(c2ccco2)C(C)C)C(C)=O)cc1OC (stereo not drawn)	4.6
O=C(Nc1ccc2c(c1)[C@@H]1C[C@@H](CC(=O)N3CCOCC3)O[C@@H](CO)[C@@H]1O2)Nc1ccccc1F	-9.7[25 µM]
CNC[C@@H]1Oc2ccc(NS(=O)(=O)c3ccc(OC)cc3)cc2C(=O)N([C@@H](C)CO)C[C@@H]1C	-6.8[25 µM]
COc1ccc(OC)c(-c2oc3ccccc3c(=O)c2O)c1	-75.3
C[C@@H]1CCCCO[C@H](CN(C)Cc2ccc(Cl)c(Cl)c2)[C@@H](C)CN([C@H](C)CO)C(=O)c2cc(NS(=O)(=O)c3cccs3)ccc2O1	31.4[25 µM]
O=C(Nc1ccc2c(c1)OCO2)N1[C@@H]2CNC[C@H]1C2c1ccc(-c2cccnc2)cc1 (stereo partly drawn)	-5.5[25 µM]
C/C=C/c1ccc([C@@H]2[C@@H](C#N)N(c3ncc(CC)s3)[C@H]2CO)cc1	4.5[25 µM]
CC(=NNC(=S)N1CCN(C2CCCCCC2)CC1)c1ccccn1	51.5*
CCCNC(=O)[C@H]1[C@H](CO)[C@H]2Cn3c(cccc3=O)[C@@H]1N2C(=O)Nc1cc(F)ccc1F	0.8[25 µM]
CCC(=O)N1C[C@@H](O)COC[C@@H]2O[C@H](CC(=O)NCc3ccc(Oc4ccccc4)cc3)CC[C@H]21	3.2[25 µM]
Cc1ccc(S(=O)c2ccc([N+](=O)[O-])c3nonc23)cc1 (stereo not drawn)	87.5*
O=S(=O)(CCS(=O)(=O)c1ccccc1)c1ccccc1	1.7
O=C1CC(=O)OC(c2ccc([N+](=O)[O-])cc2)O1	85.7*
O=C(C[C@H]1C[C@H]2c3cc(NC(=O)Nc4ccccc4)ccc3O[C@H]2[C@H](CO)O1)NCCN1CCCCC1	1.3[25 µM]
O=C(Cc1cccc2ccccc12)NC1CCCCCC1	-14.5
SMILES	CD40 NFkB inh
CN(C)CC(=O)N[C@H]1CC[C@H](CCn2cc(C3CCCC3)nn2)O[C@H]1CO	-6.1
O=C(Cc1ccncc1)N1C[C@@H]2N[C@H](C1)C2c1ccc(/C=C/c2ccccc2)cc1 (stereo partly drawn)	14.7[25 µM]
c1ccc(-n2nnc3c(N4CCOCC4)ncnc32)cc1	68.1*
O=C(c1ccncc1)N1C[C@@H]2N[C@H](C1)C2c1ccc(/C=C/c2ccccc2)cc1 (stereo partly drawn)	25.7[25 µM]
C[C@H](CO)N1C[C@H](C)[C@@H](CN(C)Cc2ccc(C(=O)O)cc2)Oc2ccc(NS(=O)(=O)c3cccs3)cc2C1=O	-0.1[25 µM]
COc1ccccc1NC(=O)Nc1ccc2c(c1)OCCO2	-74.5
C[C@@H]1CN([C@H](C)CO)C(=O)c2c(c3ccccc3n2C)-c2ccccc2CO[C@@H]1CN(C)Cc1cccnc1	7.4[25 µM]
CN1C(=O)c2cc(NC(=O)c3cccc(F)c3)ccc2OC[C@H]2O[C@@H](CC(=O)NCC3CC3)CC[C@H]21	2.4
C[C@@H]1CN([C@@H](C)CO)C(=O)c2c(c3ccccc3n2C)-c2ccccc2CO[C@H]1CN(C)C(=O)Nc1ccc(-c2ccccc2)cc1	-5.5
O=C(Nc1ccccc1)N1C[C@@H]2N[C@H](C1)[C@@H]2c1ccc(/C=C/c2ccccc2)cc1	-12.1
Nc1c(S(=O)(=O)c2ccccc2)c2nc3ccccc3nc2n1CCN1CCOCC1	10.3
C[C@@H]1CN([C@@H](C)CO)C(=O)Cc2cc(NS(=O)(=O)c3ccc(Cl)cc3)ccc2O[C@H]1CN(C)Cc1ccc(Cl)c(Cl)c1	64.8*
COc1ccc(NC(=O)N(C)C[C@@H]2OCc3ccccc3-c3ccccc3C(=O)N([C@@H](C)CO)C[C@H]2C)cc1	-17.0
CC(=O)Nc1ccc([N+](=O)[O-])cn1	-1.7
Cc1sc2ncnc(SCc3ccco3)c2c1C	4.3
O=C(Cc1ccc2c(c1)OCO2)NN=Cc1ccc([N+](=O)[O-])o1	95.2*
CCC(=O)O[C@]1(C(=O)CCl)[C@@H](C)C[C@H]2[C@@H]3CCC4=CC(=O)C=C[C@]4(C)[C@@]3(F)[C@@H](O)C[C@@]21C	44.8*
COc1cc2c(cc1OC)C1Cc3ccc(OC)c(OC)c3CN1CC2 (stereo not drawn)	-14.6[25 µM]
COc1ccccc1NC(=O)N1C[C@@H](O)COC[C@H]2O[C@H](CC(=O)NCCc3ccncc3)CC[C@@H]21	6.8[25 µM]
COc1ccccc1C#Cc1ccc([C@H]2[C@H]3CN(C(=O)C4CCC4)CCCCN3[C@H]2CO)cc1	41.1[25 µM]
C[C@@H]1CN(C)C(=O)c2cccc(NS(C)(=O)=O)c2O[C@@H]1CN(C)S(C)(=O)=O	-5.4
CCCCCN1C=CC(=C2C(=O)c3ccccc3C2=O)C=C1	81.5*
CCN1[C@H](C(=O)NC2CCCCC2)[C@@H](CO)[C@@H]2Cn3c(ccc(-c4cccnc4)c3=O)[C@@H]21	15.4[25 µM]
COC(=O)[C@H]1[C@H](CO)[C@H]2Cn3c(ccc(-c4ccc(F)cc4)c3=O)[C@H]2N1C	-17.3[25 µM]
C[C@@H]1CN([C@@H](C)CO)C(=O)c2c(c3ccccc3n2C)-c2ccccc2CO[C@@H]1CN(C)C(=O)Nc1ccc2c(c1)OCO2	17.8[25 µM]
SMILES	CD40 NFkB inh
C[C@H]1CN([C@@H](C)CO)C(=O)c2c(c3ccccc3n2C)-c2ccccc2CO[C@@H]1CN(C)S(=O)(=O)c1cccc(F)c1	5.0
COc1ccc(-c2ccc(C3[C@@H]4CN(Cc5cccc(OC)c5)C[C@H]3N4)cc2)cc1 (stereo partly drawn)	2.8
Cc1onc(-c2ccccc2)c1-c1nc2ccccc2c(=O)o1	56.1*
O=C(Nc1cc(F)ccc1F)N1CC(=O)N2[C@@H](CO)[C@H](c3ccc(C#CC4CCCC4)cc3)[C@@H]2C1	4.3
C[C@H](CO)N1C[C@H](C)[C@H](CN(C)S(=O)(=O)c2ccc([N+](=O)[O-])cc2)OCc2ccccc2-c2c(n(C)c3ccccc23)C1=O	63.0*[25 µM]
CO[C@@H]1CN(C)C(=O)c2cc(NC(=O)c3cccc(F)c3)ccc2OC[C@H](C)N(C)C[C@H]1C	1.9[25 µM]
CN1c2ccc(-c3ccc(C#N)cc3)cc2[C@H]2[C@H](CCN2C(=O)NC2CCCC2)[C@@H]1CO	6.6
CCCC(=O)O[C@]1(C(=O)CCl)[C@@H](C)C[C@H]2[C@@H]3CCC4=CC(=O)C=C[C@]4(C)[C@@]3(F)C(=O)C[C@@]21C	41.9
COc1ccc(-c2ccc3n(c2=O)C[C@H]2[C@H](CO)[C@@H](C(=O)N4CCOCC4)N[C@@H]32)cc1	3.9[25 µM]
CNC[C@H]1Oc2ccc(N)cc2C(=O)N(C)C[C@H]1C	-4.4
COc1ccc(C(=O)/C=C/Sc2nc3ccccc3o2)cc1	75.2*
N#C[C@@H]1[C@@H](c2ccccc2-c2cccc(F)c2)[C@H](CO)N1C(=O)C1CCC1	0.4[25 µM]
COc1ccc2oc(-c3ccncc3)cc(=O)c2c1	-48.8
COCCn1c(C)cc(C(=O)COC(=O)c2ccc(Cl)c(S(N)(=O)=O)c2)c1C	20.5*
C=C(CC)C(=O)c1ccc(OCC(=O)O)c(Cl)c1Cl	40.8*
CO[C@H]1CN(C)C(=O)c2cc(NC(=O)C3CCCC3)ccc2OC[C@H](C)N(C)C[C@@H]1C	-5.4
